Measured values from ChEMBL document CHEMBL2218924, “A broad activity screen in support of a chemogenomic map for kinase signalling research and drug discovery” (Biochem J, 2013).

molecular target: Death-associated protein kinase 1 (Homo sapiens) (UniProt P53355); conditions: at 1 µM
Sequence (P53355 whole entry, looked up): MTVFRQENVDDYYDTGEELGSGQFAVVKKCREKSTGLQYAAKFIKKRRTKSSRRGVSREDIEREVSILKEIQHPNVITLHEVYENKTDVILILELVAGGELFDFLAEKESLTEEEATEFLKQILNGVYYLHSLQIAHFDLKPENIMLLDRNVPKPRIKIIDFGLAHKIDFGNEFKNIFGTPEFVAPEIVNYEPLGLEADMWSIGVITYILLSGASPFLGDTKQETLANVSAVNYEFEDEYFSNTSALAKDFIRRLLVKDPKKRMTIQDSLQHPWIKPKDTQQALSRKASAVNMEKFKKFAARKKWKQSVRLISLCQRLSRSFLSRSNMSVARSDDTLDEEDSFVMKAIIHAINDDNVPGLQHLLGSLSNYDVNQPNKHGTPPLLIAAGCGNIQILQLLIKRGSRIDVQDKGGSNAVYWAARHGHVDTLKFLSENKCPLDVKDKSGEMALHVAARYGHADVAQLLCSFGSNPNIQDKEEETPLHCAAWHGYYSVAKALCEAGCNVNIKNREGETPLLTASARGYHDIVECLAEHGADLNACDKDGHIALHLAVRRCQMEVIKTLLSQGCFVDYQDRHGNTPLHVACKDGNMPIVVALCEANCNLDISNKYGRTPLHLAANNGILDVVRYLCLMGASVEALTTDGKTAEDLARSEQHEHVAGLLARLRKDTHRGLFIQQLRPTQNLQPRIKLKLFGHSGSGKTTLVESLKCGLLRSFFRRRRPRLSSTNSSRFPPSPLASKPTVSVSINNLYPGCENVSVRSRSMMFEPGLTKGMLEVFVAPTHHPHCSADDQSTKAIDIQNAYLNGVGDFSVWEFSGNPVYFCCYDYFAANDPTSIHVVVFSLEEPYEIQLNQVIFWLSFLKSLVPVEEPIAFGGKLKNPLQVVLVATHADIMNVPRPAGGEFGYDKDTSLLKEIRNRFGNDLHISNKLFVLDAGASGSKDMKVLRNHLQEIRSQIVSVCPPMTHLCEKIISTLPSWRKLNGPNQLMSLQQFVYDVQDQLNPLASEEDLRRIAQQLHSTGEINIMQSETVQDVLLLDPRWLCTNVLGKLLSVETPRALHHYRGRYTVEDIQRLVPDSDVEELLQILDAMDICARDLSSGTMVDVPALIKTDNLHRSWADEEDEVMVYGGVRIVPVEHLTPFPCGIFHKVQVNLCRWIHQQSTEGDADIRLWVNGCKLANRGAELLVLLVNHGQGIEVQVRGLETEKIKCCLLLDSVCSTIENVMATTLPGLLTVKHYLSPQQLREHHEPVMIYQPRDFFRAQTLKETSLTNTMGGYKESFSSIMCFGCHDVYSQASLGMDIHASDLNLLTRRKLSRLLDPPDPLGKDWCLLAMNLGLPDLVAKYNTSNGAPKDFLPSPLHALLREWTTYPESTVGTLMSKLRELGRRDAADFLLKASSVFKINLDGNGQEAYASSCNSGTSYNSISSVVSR

Compound | residual activity
CC[n+]1c(/C=C/N(C)c2ccccc2)n(-c2ccccc2)c2ccc(-c3nc4ccccc4s3)cc21 | 79%
O=c1cc(-c2cccc3c2Sc2ccccc2S3)oc(N2CCOCC2)c1 | 91%
c1ccc2c(-c3ccncc3)c[nH]c2c1 | 85%
O=C1c2ccccc2-[n+]2ccc3c([nH]c4ccccc43)c21 | 86%
O=C(c1ccccc1)c1ccc(N2CCOCC2)cc1O | 97%
Cc1ccc(NC2=CC(=O)c3sc(C)nc3C2=O)cc1 | 87%
Nc1ncnc2c1cnn2-c1ccccc1 | 84%
Cn1sc(=O)n(Cc2ccccc2)c1=O | 80%
CN(C)c1ccc(/C=C2\C(=O)Nc3ccccc32)cc1 | 102%
O=Nc1c(-c2c(O)[nH]c3ccccc23)[nH]c2ccccc12 | 91%
NC(=O)c1ccc2[nH]c(-c3ccc(Oc4ccc(Cl)cc4)cc3)nc2c1 | 93%
O=c1c2ccccc2[nH]c(=S)n1CCN1CCC(=C(c2ccc(F)cc2)c2ccc(F)cc2)CC1 | 106%
O=[N+]([O-])c1ccc(-c2nc(-c3ccc(F)cc3)c(-c3ccncc3)[nH]2)cc1 | 74%
COc1cc2ncnc(Nc3cccc(Cl)c3)c2cc1OC | 104%
O=c1cc(N2CCOCC2)oc2c1ccc1ccccc12 | 90%
Cc1cc(Nc2nc(-c3ccccc3)nc3ccccc23)n[nH]1 | 59%
Cc1ccc(S(=O)(=O)/C=C/C#N)cc1 | 88%
c1ccc(-c2n[nH]c3c2oc2ccccc23)cc1 | 94%
COc1cc2ncnc(N3CCN(C(=O)Nc4ccc(Oc5ccccc5)cc4)CC3)c2cc1OC | 90%
